PubChem BioAssay (EPA / NIEHS)
Active and inactive are the calls of the source. The calls were made as follows: active = hit-call score of the fitted dose curve at least 0.9, where 1 is the maximum; inactive = score below 0.9.

assay: ATG_TCF_b_cat_CIS: Attagene CIS-FACTORIAL HepG2 Assay for human T-Cell-Factor with beta-catenin (TCF/b-cat) (AID 2282965); details: HepG2 TCF/beta-catenin cis-reporter transcription, actives raise or lower the signal
Experimental: ATG_CIS is a cell-based, multiplexed-readout assay that uses HepG2, a human liver cell line, with measurements taken at 24 hours after chemical dosing in a 24-well plate.ATG_TCF_b_cat_CIS is one of 52 assay component(s) measured or calculated from the ATG_CIS assay. It is designed to make measurements of mRNA induction, a form of inducible reporter, as detected with fluorescence intensity signals by Reverse transcription polymerase chain reaction (RT-PCR) and Capillary electrophoresis technology.Data from the assay component ATG_TCF_b_cat_CIS was analyzed into 1 assay endpoint. This assay endpoint, ATG_TCF_b_cat_CIS, was analyzed with bidirectional fitting relative to DMSO as the negative control and baseline of activity. Using a type of inducible reporter, measures of mRNA for gain or loss-of-signal activity can be used to understand the reporter gene at the transcription factor-level as they relate to the gene TCF7 and TCF7L2 and LEF1 and TCF7L1. Furthermore, this assay endpoint can be referred to as a primary readout, because this assay has produced multiple assay endpoints where this one serves a reporter gene function. To generalize the intended target to other relatable targets, this assay endpoint is annotated to the dna binding intended target family, where the subfamily is HMG box protein.
Human liver HepG2 cells are transiently transfected with multiple reporter transcription units (MRTUs) in 6-well plates using FuGene 6 reagent (Roche; 3 ml FuGene/1 mg DNA). The MRTU constructs are regulated by a cis-regulating element (promoter). […] A major difference between the CIS and TRANS system is that in CIS activities of endogenous TFs are measured, whereas the TRANS assay evaluates changes in activities of exogenous, chimeric NR-Gal4 proteins. […] At the end of 24 hour incubation, total RNA was isolated using TriZol reagent (Invitrogen). The isolated RNA is then reverse-transcribed using oligo(dT) primer and Mo-MLV reverse transcriptase (Invitrogen) with DNAse I (Ambion) treatment for 30 min. The one-tenth of the produced cDNA was amplified by PCR using Taq DNA polymerase (Invitrogen) and two reporter sequence-specific primers. The PCR products were fluorescently labeled by primer extension with 6-arboxyfluorescein (6-FAM) 5'-labeled reporter sequence-specific primer (2 min at 95 C, 20 s at 68 C and 10 min at 72 C) and these products were digested with 5U of HpaI (New England Biolabs) for 2h at 37 C. The fragments were purified using Qiaquick PCR columns (Qiagen), analyzed on an ABI 3130xL genetic analyzer (Applied Biosystems) with peak positions identified by using a set of X-rhodamine (ROX)-labeled MapMarker1000 molecular weight standards (BioVentures). The raw capillary electrophoresis data was processed using Attagraph software (Attagene).

For `CCCCCCCCCC[N+](C)(CCCCCCCCCC)CCC[Si](OC)(OC)OC`, which outcome is on record?
Its outcome is “inactive”.

With `CCCC/C=C/C=C\C=O` as the compound, how does the AC50 read?
The AC50 was 100 µM (active).

With `CCOC(=O)C1=NN(c2ccc(Cl)cc2Cl)C(C)(C(=O)OCC)C1` (stereo not given) as the compound, how does the outcome read?
Its outcome is “inactive”.

For `CCCCCCCCCC(C)=O`, which outcome is on record?
Its outcome is “inactive”.

With `CCCCC1C(=O)N(c2ccccc2)N(c2ccccc2)C1=O` as the compound, how does the outcome read?
Its outcome is “inactive”.

With `CCCCCCCCCCCCCC(=O)OC(C)C` as the compound, how does the outcome read?
The outcome was “inactive”.

With `CCc1cccc(CC)c1` as the compound, how does the outcome read?
The outcome was “inactive”.

Which outcome does the source give for `NNS(=O)(=O)c1ccc(Oc2ccc(S(=O)(=O)NN)cc2)cc1` here?
Its outcome is “inactive”.

Which outcome does the source give for `CC(C)c1cccc(C(C)C)c1N` here?
The outcome was “inactive”.

Which outcome does the source give for `Nc1cccc(N)n1` here?
The outcome was “inactive”.

With `Cc1c(O)cccc1O` as the compound, how does the outcome read?
The outcome was “inactive”.

For `CC(=O)CCC=C(C)C`, which outcome is on record?
Its outcome is “inactive”.

With `CC(C)(c1ccccc1)c1ccc(Nc2ccc(C(C)(C)c3ccccc3)cc2)cc1` as the compound, how does the outcome read?
The outcome was “inactive”.

With `COC(=O)c1ccccc1C` as the compound, how does the outcome read?
Its outcome is “inactive”.

Which outcome does the source give for `O=C(O)/C=C/c1ccccc1` here?
Its outcome is “inactive”.

For `CC(=O)CCC1=C(C)CCCC1(C)C`, which outcome is on record?
Its outcome is “inactive”.

Which outcome does the source give for `CCCCC(=O)O` here?
The outcome was “inactive”.

With `C=C(C)[C@@H]1CC=C(C)CC1` as the compound, how does the outcome read?
Its outcome is “inactive”.

Which outcome does the source give for `CC1=NN(c2ccc(S(=O)(=O)O)cc2)C(=O)C1N=Nc1ccccc1` (stereo not given) here?
The outcome was “inactive”.

For `CCCCCCCOC(=O)c1ccc(O)cc1`, which outcome is on record?
Its outcome is “inactive”.

Which outcome does the source give for `CCCCc1ccc(Cl)cc1` here?
Its outcome is “inactive”.

With `CCCCOCCOCCOC(C)=O` as the compound, how does the outcome read?
Its outcome is “inactive”.

For `CC1=CCC(C(C)C)C=C1` (stereo not given), which outcome is on record?
Its outcome is “inactive”.

With `CCCCCCCCC(CO)CCCCCC` (stereo not given) as the compound, how does the outcome read?
The outcome was “inactive”.

For `CCC(C)C(=O)OC` (stereo not given), which outcome is on record?
Its outcome is “inactive”.

Which outcome does the source give for `C=CCCCCCCCCO` here?
The outcome was “inactive”.

With `CCCCCCOc1ccc(N)cc1` as the compound, how does the outcome read?
The outcome was “inactive”.

Which outcome does the source give for `C=Cc1ccc(OC(C)=O)cc1` here?
Its outcome is “inactive”.

For `CC1CC(=O)CC(C)(C)C1` (stereo not given), which outcome is on record?
The outcome was “inactive”.

For `C[Si]1(C)O[Si](C)(C)O[Si](C)(C)O[Si](C)(C)O[Si](C)(C)O1`, which outcome is on record?
The outcome was “inactive”.

With `CCCCCC(=O)OCC` as the compound, how does the outcome read?
Its outcome is “inactive”.

Which outcome does the source give for `CC=C(C)C(C)=O` here?
Its outcome is “inactive”.

For `COC(OC)(C(=O)c1ccccc1)c1ccccc1`, which outcome is on record?
Its outcome is “inactive”.

Which outcome does the source give for `O=C(O)C1CCC(C(=O)O)CC1` (stereo not given) here?
The outcome was “inactive”.

With `Nc1ccnc(=O)[nH]1` as the compound, how does the outcome read?
Its outcome is “inactive”.

For `COc1ccc(C(=O)/C(Br)=C\C(=O)O)cc1`, which outcome is on record?
Its outcome is “inactive”.

Which outcome does the source give for `C=C(C)C1CC=C(C)C(OC(C)=O)C1` (stereo not given) here?
The outcome was “inactive”.

Which outcome does the source give for `CCC(C)N` (stereo not given) here?
The outcome was “inactive”.

Which outcome does the source give for `CN1CCN(C)CC1` here?
Its outcome is “inactive”.

For `CCCC=C(C=O)CC`, which outcome is on record?
The outcome was “inactive”.
